Bioassay records from PubChem BioAssay.
A selection: hits, their analogues and other compounds. The true share with any hit is near 9.2%.
ELG1 DNA repair: blocks ELG1-dependent DNA repair in HEK293T cells. hit rate 2.3% among 330,000. Potency, µM (highest dose often 46.1 µM), without a hit: top-dose activity change, negative = inhibition, actives largely listed as inhibitors. HEK293T ELG1-luciferase reporter, luminescence, 16 h; DNA damage induced by 5-fluorouridine. AID 504467; note: % is set by controls: 0 for no effect and ±100 for the full control effect; nearly all actives have a fitted effect of over 55% in size
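Step one: seed 2,000 cells per well. Step two: pin-transfer compound or DMSO alongside 5-fluorouridine. Step three: incubate 16 hr, 37 °C, 5% CO2. Step four: add ONE-Glo, wait 30 min, read luminescence.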
ELG1 genotoxic: inducers of genotoxicity in HEK293T ELG1-luciferase cells; hit rate 1.3% among 330,000; Potency, µM (series often up to 46 µM), for the others: at the top dose activity change, positive = activation, usual class: activators; HEK293T ELG1-luciferase reporter, luminescence, 16 h; note: % of control where 0% means no effect; nearly all actives have a fitted effect of over 60% in size
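Genotoxicity was scored as increased ELG1-luciferase reporter signal, measured by ONE-Glo luminescence (30 min, room temperature). Compound or vehicle exposure of the HEK293T reporter cells lasted 16 hr at 37°C.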
Rab9 prom act: Rab9 promoter activation; Huh7 Rab9 promoter-luciferase reporter, luminescence, 24 h; Potency, µM (series often up to 9.22 µM), for inactives: top-dose activation, negative = inhibition, usual class: activators; hit rate 2.8% among 320,000; AID 485297; note: % of control where 0% means no effect; nearly all actives have a fitted effect of over 60% in size
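Stable Rab9-luc Huh7, 1500 cells/well, 2 h settle; cmpd in DMSO, 24 h, 37 °C/5% CO2; luciferase reagent 10 min RT; luminescence.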
FLuc counter: firefly luciferase modulation, counter-screen for miR-21 project | P08659 | purified FLuc, Km substrates, luminescence inhibition | Potency, µM (series often up to 57.5 µM), for inactives: at the highest dose activity change, negative = inhibition, usual class: inhibitors | hit rate 6.9% among 360,000 | AID 588342;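 note: plate controls were vehicle for no effect and reference inhibitor for full effect; nearly all actives have a fitted effect of over 55% in size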
Target sequence (P08659 whole entry, looked up): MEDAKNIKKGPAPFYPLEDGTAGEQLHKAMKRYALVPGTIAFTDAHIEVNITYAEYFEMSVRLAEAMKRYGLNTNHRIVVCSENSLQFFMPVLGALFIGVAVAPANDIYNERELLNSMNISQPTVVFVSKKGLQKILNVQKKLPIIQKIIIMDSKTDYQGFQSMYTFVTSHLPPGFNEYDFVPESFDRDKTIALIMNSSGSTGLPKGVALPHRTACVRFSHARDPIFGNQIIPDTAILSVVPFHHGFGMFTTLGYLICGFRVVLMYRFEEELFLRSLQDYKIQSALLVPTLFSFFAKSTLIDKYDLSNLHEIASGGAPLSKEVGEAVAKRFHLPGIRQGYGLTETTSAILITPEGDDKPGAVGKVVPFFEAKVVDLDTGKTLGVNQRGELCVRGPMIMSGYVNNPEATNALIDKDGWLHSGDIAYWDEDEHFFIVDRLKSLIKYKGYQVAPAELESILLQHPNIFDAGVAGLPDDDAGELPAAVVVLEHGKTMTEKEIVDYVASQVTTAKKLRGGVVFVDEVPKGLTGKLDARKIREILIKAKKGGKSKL
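Purified P. pyralis luciferase, 10 nM final, with Km-level 10 uM D-luciferin and 10 uM ATP in 50 mM Tris acetate pH 7.5, 10 mM Mg acetate, 0.01% Tween-20, 0.05% BSA; 6-point qHTS titration about 60 µM downward; luminescence read.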
NPC1 promoter act: activators of NPC1 promoter; Huh7 NPC1 promoter luciferase reporter, 24 h; Potency, µM (titrated, usually from 9.22 µM), for inactives: at the highest dose activation, actives largely listed as activators; hit rate 2.4% among 320,000; AID 485313; note: % of control where 0% means no effect; nearly all actives have a fitted effect of over 60% in size
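Stable NPC1-promoter luciferase Huh7 line; cpd (DMSO) 24 h, 37 °C, 5% CO2; Amplite luciferase reagent 10 min RT; luminescence readout. qHTS format.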
SMN2 splice enh: enhancers of SMN2 splice variant expression; HEK293 SMN2-luciferase splicing reporter, luminescence, 30-36 h; Potency, µM (series often up to 46.1 µM), for inactives: at the top dose activity change, positive = activation, hits mostly activators; hit rate 2.8% among 210,000; AID 1458; note: % of control where 0% means no effect; nearly all actives have a fitted effect of over 55% in size
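HEK293 cells carry an SMN2 minigene-luciferase reporter in which exon 7 inclusion puts luciferase in frame. Cells were seeded at 2000 cells/well, attached for 10-12 hours, then exposed to compounds for 30-36 hours at 37C before ONE-Glo luminescence.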
Numbers without * were called inactive; ? = inconclusive; · = not tested or not shown; [ ] = dose if it differs, or a comment. Calls come from the whole dose curve; as a rule, active = well fitted curve in the direction sought with a large enough effect; inconclusive = small, poorly fitted or top-dose-only effect, or another doubt; inactive = no such curve, though single readings can be large; an effect the other way counts as inactive or inconclusive. Potency is the fitted concentration of half-maximal effect.

SMILES | ELG1 DNA repair | ELG1 genotoxic | Rab9 prom act | FLuc counter | NPC1 promoter act | SMN2 splice enh
Cc1ccc(CN2CCN(C3CCN(C(=O)Nc4ccccc4C(F)(F)F)CC3)C(=O)C2=O)cc1 | · | · | · | -4% | · | ·
N[C@H]1[C@@H](C(=O)O)[C@H]2C=C[C@H]1C2 | · | · | · | · | · | 2%[9.22 µM]
CC(Sc1ncc(S(=O)(=O)c2ccc(C(C)C)cc2)c(N)n1)C(=O)Nc1ccccc1 (centres undefined) | · | · | · | 0% | · | ·
O=C(NCCOc1ccccc1)C(=O)c1c[nH]c2ccccc12 | ? | 4% | 14% | 27µM* | 12% | ·
O=C(CNC(=O)C1CCCCC1)Nc1ccc(F)c(Cl)c1 | -4% | 0% | -1% | 2% | -8% | 18µM*
Cc1ccsc1/C=N/Nc1ccc(F)cc1F | ? | ? | 2.2µM* | 12µM* | ? | ·
O=C(N/N=C/c1cc2c3c(c1O)CCCN3CCC2)c1ccccc1O | ? | -12% | -26% | 24µM* | -9% | -102%
CCCCn1c(=O)c2oc3ccccc3c2n(CC(=O)Nc2ccc(CC)cc2)c1=O | · | · | · | -1% | · | ·
COc1ccc(-c2cc(C(=O)N3CCN(c4ccccc4F)CC3)c3ccccc3n2)c(OC)c1 | 5.8µM* | -14% | -1% | -3% | -7% | ·
COc1ccc2cnoc(=O)c2c1OC | · | · | · | · | · | -10%
Cc1ccc2nc(SCc3nc4ccccc4c(=O)[nH]3)[nH]c2c1 | ? | 18% | 2.8µM* | 9.5µM* | ? | 22µM*
COCc1cc(C)nc(SCC(=O)Nc2nc(C)cs2)c1C#N | ? | ? | 0.71µM* | 12µM* | 0.63µM* | ·
CN(C)CCCn1cnc2cc(Cl)c(Cl)cc21 | · | · | · | · | · | -5%[9.22 µM]
Cc1cc(/C=C2/C(=N)N3C(=NC2=O)SN=C3S(C)(=O)=O)c(C)n1-c1ccccc1F | ? | -3% | 3.2µM* | 0.3µM* | 3.2µM* | 13µM*
O=C(Nc1ccc(S(=O)(=O)N2CCCC2)cc1)c1ccc(OCC2CCCO2)cc1 (centres undefined) | ? | -9% | -21% | 2% | -21% | -76%
Cc1ccc(CSCC(=O)NN=C2CCN(C)CC2)cc1 | 3% | -1% | 3% | -1% | -2% | ?
CCn1cc(C(=O)O)c(=O)c2cc(F)c(N3CCN(C(=O)Nc4ccccc4)CC3)cc21 | ? | -36% | 2% | 0% | -3% | 18µM*
CCOc1ccc(NC(=O)CN(c2ccc([N+](=O)[O-])cc2)S(=O)(=O)c2ccccc2)cc1 | 10µM* | -7% | -5% | 0% | -8% | -13%
Clc1cc(Cl)cc(Cl)c1 | · | · | · | · | · | -8%
COc1cc(Cl)c(C)cc1NC(=O)c1sc2nc3n(c(=O)c2c1C)CCCCC3 | · | · | · | -1% | · | ·
COc1cc(CCCN2C(N)=NC[C@H]2Cc2ccc(O)cc2)cc(OC)c1OC | 3% | 0% | 0% | 1% | -5% | ·
COc1ccc(OCC(=O)NC2CCCN(Cc3ccc(Cl)cc3)C2)cc1 (centres undefined) | 8.2µM* | -17% | 7% | 1% | 0% | ·
O=C(Nc1nccs1)c1ccc(Br)c(S(=O)(=O)N2CCOCC2)c1 | 21µM* | -4% | -2% | -18% | 0% | -49%
Cc1noc(C)c1C(=O)N1CCC2(CC1)CN(c1ncccn1)C2 | · | · | · | · | · | 1%
COc1ccc(C2CC(c3ccc4ccccc4c3)=NN2C(=O)CN2CCC(C(N)=O)CC2)cc1 (centres undefined) | -13% | -11% | ? | ? | 16% | -102%
Cc1ccccc1-n1c(SCC(=O)Nc2ccccc2)nc2nc3c(cc2c1=O)CCCC3 | 23µM* | -10% | -8% | 4% | -1% | -27%
Cc1cc(=O)oc2cc(NC(=O)c3cc4ccccc4o3)ccc12 | ? | ? | 21% | -17% | ? | 7%
COC(=O)Nc1sc2c(c1C(N)=O)CCCCCC2 | -9% | 0% | -9% | ? | 0% | -1%
